Assay results: PubChem BioAssay (NCATS)
Inconclusive results are not listed. Activity calls are given as the source filed them. Calls come from the whole dose curve; as a rule, active = well fitted curve in the direction sought with a large enough effect; inconclusive = small, poorly fitted or top-dose-only effect, or another doubt; inactive = no such curve, though single readings can be large; an effect the other way counts as inactive or inconclusive.

Legend:
[1] = HEK293 12hr Apoptosis Induction qHTS against the NCATS CANVASS Library (AID 1347361)
Outline: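 500 HEK293 cells/well; cpds pin-transferred, 11-pt conc series; 12 h, 37 degrees C/5% CO2; Caspase-Glo 3/7 added, 15 min RT dark; luminescence.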

[2] = system: NAD(P)H diaphorase (Clostridium kluyveri); test: Diaphorse counterscreen qHTS: Assay Interference Panel against the NCATS CANVASS Library (AID 1347362)
Outline: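 Counterscreen for coupling-enzyme interference: resorufin fluorescence from resazurin/NADH turnover, read after 5 min at room temperature. Compounds were tested over an 11-point series after 15 min dark preincubation with diaphorase in PBS-Tween.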

[3] = target: Luciferin 4-monooxygenase (Photinus pyralis) (UniProt P08659); test: Firefly luciferase counterscreen qHTS: Assay Interference Panel against the NCATS CANVASS Library (AID 1347363)
Chain of Luciferin 4-monooxygenase (Photinus pyralis) (P08659 whole entry, looked up): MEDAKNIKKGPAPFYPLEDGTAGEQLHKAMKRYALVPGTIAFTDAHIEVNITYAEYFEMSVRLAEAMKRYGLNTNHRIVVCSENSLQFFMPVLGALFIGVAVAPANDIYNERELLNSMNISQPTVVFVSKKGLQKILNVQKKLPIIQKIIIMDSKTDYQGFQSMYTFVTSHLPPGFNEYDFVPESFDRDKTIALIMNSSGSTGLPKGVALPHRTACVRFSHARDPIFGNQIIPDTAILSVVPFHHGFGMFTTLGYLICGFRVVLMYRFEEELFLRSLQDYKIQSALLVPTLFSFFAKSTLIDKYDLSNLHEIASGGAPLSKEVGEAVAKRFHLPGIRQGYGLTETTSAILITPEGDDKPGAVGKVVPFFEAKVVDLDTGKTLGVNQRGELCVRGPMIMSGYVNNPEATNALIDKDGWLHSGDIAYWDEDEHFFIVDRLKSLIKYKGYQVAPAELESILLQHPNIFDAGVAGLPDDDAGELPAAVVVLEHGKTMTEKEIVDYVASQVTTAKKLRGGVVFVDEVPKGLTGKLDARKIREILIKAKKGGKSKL
Outline: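 Luminescence inhibition readout: compounds (11-point qHTS) sat 15 min at room temperature with substrate mix (0.013 mM luciferin and ATP), then firefly luciferase was added and signal read 5 min later.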

[4] = KB-8-5-11 Cancer Cell Toxicity qHTS against the NCATS CANVASS Library (AID 1347364); note: nearly all actives have a fitted effect of over 75% in size
Outline: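 Luminescent ATP signal (CellTiter-Glo, 10 min at room temperature) measured cell survival of KB-8-5-11 after 72 hr compound treatment. For confirmation, the cells were also grown with 1uM tariquidar.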

[5] = KB-3-1 Cancer Cell Toxicity qHTS against the NCATS CANVASS Library (AID 1347366); note: nearly all actives have a fitted effect of over 75% in size
Outline: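 500 KB-3-1 cells/well; compounds pin-transferred, 11-pnt series; 72 hr, 37C/5% CO2; CellTiter-Glo, 10 min RT; luminescence read-out.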

[6] = qHTS for ATAD5 Agonist screened against the NCATS CANVASS Library (AID 1347367)
Outline: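 Luminescence read-out: ATAD5-driven luciferase in stably transfected HEK 293T cells, which rises post-transcriptionally with DNA damage. Cells were exposed 16hr at 37C to test compound; a CellTiter-Fluor fluorescence read (1hr) measured viability first.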

[7] = MCF7 Cancer Cell Toxicity qHTS against the NCATS CANVASS Library (AID 1347369)
Outline: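 Luminescent ATP signal (CellTiterGlo) served as the cytotoxicity read-out after MCF7 breast cancer cells had been incubated 72 hr at 37C with natural products in an 11-point titration.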

[8] = qHTS for ATAD5 Antagonist screened against the NCATS CANVASS Library (AID 1347370);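 note: HEK293T cells carrying an ATAD5 luciferase reporter co-treated with 10 µM 5-fluorouridine; nearly all actives have a fitted effect of over 65% in size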
Outline: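 HEK293T-ATAD5 luc reporter, 2000 cells/well; 5hr attach; cpd + 10 uM 5-FUrd; 16hr 37C, 5% CO2. Readouts: CellTiter-Fluor fluorescence (1hr), then Amplite luciferase luminescence (30min RT).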

[9] = J3T Cancer Cell Toxicity qHTS against the NCATS CANVASS Library (AID 1347371);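 note: J3T is a canine glioma cancer cell line seeded at 500 cells per well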
Outline: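 ATP-based cytotoxicity in canine J3T cells: 72 hr exposure at 37C, 11-point titration, CellTiterGlo luminescent detection.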

[10] = target: Nuclear receptor subfamily 1 group I member 3 (Homo sapiens) (UniProt Q14994); test: qHTS for Constitutive Androstane Receptor (CAR) Antagonist screened against the NCATS CANVASS Library (AID 1347372);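 note: cells stimulated with 50 nM CITCO agonist so inhibition reflects antagonism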
Chain of Nuclear receptor subfamily 1 group I member 3 (Homo sapiens) (Q14994 whole entry, looked up): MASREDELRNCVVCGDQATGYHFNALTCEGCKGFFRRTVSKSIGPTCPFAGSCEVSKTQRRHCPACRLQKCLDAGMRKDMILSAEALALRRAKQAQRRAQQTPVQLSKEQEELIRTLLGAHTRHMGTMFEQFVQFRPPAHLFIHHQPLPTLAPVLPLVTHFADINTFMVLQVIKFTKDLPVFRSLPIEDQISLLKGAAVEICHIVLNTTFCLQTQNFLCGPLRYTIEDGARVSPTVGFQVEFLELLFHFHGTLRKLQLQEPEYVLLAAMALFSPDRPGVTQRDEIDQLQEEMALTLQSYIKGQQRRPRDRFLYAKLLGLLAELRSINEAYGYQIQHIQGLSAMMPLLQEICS
Outline: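 Antagonist mode: compound added alongside 50 nM CITCO to HepG2-hCAR-CYP2B6 reporter cells, 24hr at 37C. Viability by CellTiter-Fluor fluorescence, then CAR-driven luciferase by ONE-Glo luminescence.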

[11] = target: Nuclear receptor subfamily 1 group I member 3 (Homo sapiens) (UniProt Q14994); test: qHTS for Constitutive Androstane Receptor (CAR) Agonist screened against the NCATS CANVASS Library (AID 1347373);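 note: every well also contained 1.5 µM PK11195 alongside the test compound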
Outline: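 In an 11-point concentration series, compounds were incubated 24hr with HepG2 cells carrying hCAR and a CYP2B6-2.2kb reporter, with PK11195 at 1.5uM final. A CellTiter-Fluor viability read preceded the ONE-Glo luminescence read.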

[12] = 10-beta competent E. coli microbial cell viability qHTS against the NCATS CANVASS Library (AID 1347376)
Outline: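 Overnight 37C exposure of 10-beta E. coli (0.2 OD) to an 11-point concentration series; ATP-based luminescence after 20 min room-temperature reagent incubation; daunomycin as control.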

[13] = DH5-alpha competent E. coli microbial cell viability qHTS against the NCATS CANVASS Library (AID 1347377); details: BacTiter-Glo ATP luminescence, overnight; at 46.1 µM (top of the series)
Outline: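 Overnight incubation at 37C, 5% CO2 of E. coli DH5-alpha (diluted to 0.2 OD) with compounds precedes BacTiter-Glo addition. Luminescence, acquired after 20 min at room temperature, reflects viable-cell ATP.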

[14] = qHTS for H2AX Agonists against the NCATS CANVASS Library (AID 1347378)
Outline: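 TR-FRET readout (ex 320 nm, em 665/620 nm ratio) of phospho-H2AX (S139) in CHO-K1 lysates. Cells treated 3 hr at 37C with compound titration, 0.76% DMSO; lysis 30 min, antibody detection 24 hr at RT.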

[15] = qHTS for Inflammasome Signaling Inhibitors: IL-1-beta AlphaLISA screen against the NCATS CANVASS Library (AID 1347379); details: THP-1 LPS/ATP, IL-1B AlphaLISA secretion, 16 h; at 57.5 µM (top of the series);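 note: human THP-1 cells primed with LPS then triggered with ATP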
Outline: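 THP-1, 1 hr compound pre-incubation, then LPS 250 ng/mL + ATP 1.25 mM (final); 16 hr total with compound; IL-1B AlphaLISA, ex 680/em 615 nm; 11-point qHTS, up to 57.5 uM final.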

[16] = qHTS for Antimalaria activity screened against the NCATS CANVASS Library (AID 1347380);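 note: Plasmodium falciparum strain Dd2 asexual parasites grown in red blood cells; nearly all actives have a fitted effect of over 40% in size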
Outline: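 Measures proliferation or cytotoxicity against Dd2 blood stages in 72 h cultures, 11-point qHTS dosing, with SYBR Green fluorescence as read-out; dihydroartemisinin titration served as control.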

[17] = Inflammasome Signaling qHTS Counterscreen: IL-1-beta AlphaLISA counterscreen against the NCATS CANVASS Library (AID 1347381);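 note: cell-free check with purified IL-1β in medium and no THP-1 cells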
Outline: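 Here, no cellular stimulation occurs; compounds in an 11-point series meet 4 pg purified IL-1-beta directly. Bead-based AlphaLISA detection follows (1 h acceptor/antibody, then 30 min donor, dark, room temperature), with excitation at 680 nm.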

[18] = Cytotoxicity qHTS for assessment of Hepg2 cells membrane integrity screened against the NCATS CANVASS Library (AID 1347387)
Outline: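 Membrane damage in HepG2 monolayers was estimated from released LDH, measured with CytoTox-ONE (ex 560/em 590 nm), after 5 hr treatment across 0.59 nM - 46 uM final.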

[19] = qHTS for Activators of p53 Stress Response Pathway screened against the NCATS CANVASS Library (AID 1347388)
Outline: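 Beta-lactamase reporter driven by p53 response elements in HCT-116 cells, read as the 460 nm/530 nm emission ratio after CCF4 loading, following 16 h of exposure to an 11-point series. Cell viability was measured in the same wells by CellTiter-Glo luminescence.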

[20] = qHTS assay for small molecule disruptors of mitochondrial membrane potential screened against the NCATS CANVASS Library (AID 1347389); note: nearly all actives have a fitted effect of over 60% in size
Outline: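 Cells (HepG2) seeded the day before received compound or DMSO for 1 hr, then Mito-MPS dye for 30 min at 37C; emission at 590 nm over 535 nm gave the polarization signal.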

Measured: outcome

COc1ccc2[nH]cc(CCNC(C)=O)c2c1
inactive: all assays above
